Reference: PubChem BioAssay (NCATS)
Several values for one entry are separate records, joined by “and”; a condition that tells them apart may be missing. Equal entries are not always repeated. Records with an inconclusive call do not appear. Where a call stands in place of a potency, no number is given. Activity calls are given as the source filed them. Calls follow the shape of the dose curve; as a rule, active = well fitted cell-killing curve with a large enough effect; inconclusive = small, poorly fitted or top-dose-only effect; inactive = no such curve, though single readings can be large or run the other way.

Assay: qHTS of pediatric cancer cell lines to identify multiple opportunities for drug repurposing: Confirmatory screen for DAOY cells (AID 1347114); also: nearly all actives have a fitted effect of over 65% in size
Conditions: DAOY medulloblastoma cells viability, cytotoxicity qHTS; series mostly up to 45.9 µM
Source text: Drug repurposing or repositioning has been offered as a strategy for drug development in oncology programs. This approach has special potential for childhood cancers and other rare or orphan diseases, where the expected return on new drug development has been a disincentive to pharmaceuticals.
In this project we exploit the poly-pharmacology of drugs to discover new indications via phenotypic screening of a panel of 19 well-characterized cell lines derived from solid tumors seen in children and adolescents. The goal is to identify approved drugs with previously unrecognized anticancer properties that has the potential to reveal new mechanisms and biological processes involved in carcinogenesis or drug resistance. We employed a titration-based paradigm (quantitative high-throughput screening or qHTS), where all compounds were tested at multiple concentrations for their effect on cell viability. Concentration-response curves (CRCs) were derived directly from the primary screen, and both potency and efficacy values were used to identify compounds with robust bioactivity profiles. We screened the NIH Chemical Genomics Center (NCGC) Pharmaceutical Collection (NPC) and Mechanism Interrogation Plate (MIPE) small molecule collections of approved and investigational compounds against these cell lines; and measured metabolically active cells after 48 hours of compound treatment as a proxy for cell viability.
Assay Submitter: Nathalia J. Martinez, National Center for Advancing Translational Sciences, National Institutes of Health, Rockville, MD, USA; email: natalia.martinez@nih.gov
[1] Shen, M et al. Quantitative high-throughput phenotypic screening of pediatric cancer cell lines identifies multiple opportunities for drug repurposing. Oncotarget 2017 Dec 19;9(4):4758-4772. PMID 29435139.
The cells were obtained from University of North Carolina (UNC), Pediatric Preclinical Testing Program (PPT), and Coriell Institute (CI).
qHTS cell viability assay:
Cells were assayed in growth media at a density of 500-1,000 cells/well. Five microliters of cells were dispensed into 1,536-well, white, solid-bottom, TC-treated plates (Greiner Bio One) using a multidrop dispenser and incubated at 37 degrees C, 5% CO2, under a humidified atmosphere for 5 hours. Twenty-three nanoliters of compounds and controls (neutral control DMSO or positive control bortezomib at final concentration of 2.3 µM) were subsequently transferred by Kalypsys pintool. For primary screens, the MIPE collection was tested at 11-point dilutions (final concentrations range from 0.78 nM to 46 µM) and the NPC collection at 8-point dilutions (final concentrations range from 0.59 nM to 46 µM). Compounds tested in follow-up screens were assayed at 11-point dilutions. Cells were incubated for 48 hours, followed by addition of 3 uL of CellTiter-Glo (Promega). After a 15 min incubation at room temperature, samples were analyzed for luminescence intensity using a ViewLux High-throughput CCD imager equipped with clear filters.
Potency is read from the fitted curve at half-maximal effect.

Row | SMILES | Potency
1 | CCOC(=O)c1ccc(C#Cc2ccc3c(c2)C(C)(C)CCS3)nc1 | inactive
2 | S=P(N1CC1)(N1CC1)N1CC1 | inactive
3 | COc1cc2nc(N3CCCN(C)CC3)nc(NC3CCN(Cc4ccccc4)CC3)c2cc1OC | inactive
4 | CNNCc1ccc(C(=O)NC(C)C)cc1 | inactive
5 | COC(=O)Nc1nc2ccc(C(=O)c3ccccc3)cc2[nH]1 | 928 nM (active)
6 | Nc1nc(F)nc2c1ncn2[C@@H]1O[C@H](CO)[C@@H](O)[C@@H]1O | inactive
7 | Nc1[nH]c(=O)ncc1F | inactive
8 | CC(C)(C)C(=O)OCOP(=O)(COCCn1cnc2c(N)ncnc21)OCOC(=O)C(C)(C)C | inactive
9 | CC1CC2C3CCC4=CC(=O)C=C[C@]4(C)[C@@]3(F)[C@@H](O)C[C@]2(C)[C@@]1(O)C(=O)CO (stereo partly specified) | inactive
10 | CO[C@@]12[C@H](COC(N)=O)C3=C(C(=O)C(C)=C(N)C3=O)N1C[C@@H]1N[C@@H]12 | 14700 nM (active)
11 | Nc1nc(=S)c2[nH]cnc2[nH]1 | 2.61 µM (active) and 1.47 µM (active)
12 | CNS(=O)(=O)CCc1ccc2[nH]cc(C3CCN(C)CC3)c2c1 | inactive
13 | CCC(=O)O[C@]1(C(=O)CCl)[C@@H](C)C[C@H]2[C@@H]3CCC4=CC(=O)C=C[C@]4(C)[C@@]3(F)[C@@H](O)C[C@@]21C | inactive
14 | COC(=O)Nc1nc2ccc(Sc3ccccc3)cc2[nH]1 | 928 nM (active)
15 | CC(C)NCC(O)c1ccc(NS(C)(=O)=O)cc1 (stereo unspecified) | inactive
16 | Nc1nc(N)nc(-c2cc(Cl)ccc2Cl)n1 | inactive
17 | N=C(N)c1ccc(OCCCCCOc2ccc(C(=N)N)cc2)cc1 | 14700 nM (active)
18 | NC(=O)c1cccnc1 | inactive

Row | SMILES | Potency
19 | COc1ccc(C(=O)CC(=O)c2ccc(C(C)(C)C)cc2)cc1 | inactive
20 | O=NN(CCCl)C(=O)NC1CCCCC1 | inactive
21 | CS(=O)(=O)c1ccc([C@@H](O)[C@@H](CO)NC(=O)C(Cl)Cl)cc1 | inactive
22 | C[C@@H]1C[C@H]2[C@@H]3CCC4=CC(=O)C=C[C@]4(C)[C@@]3(Cl)[C@@H](O)C[C@]2(C)[C@@]1(OC(=O)c1ccco1)C(=O)CCl | 10400 nM (active)
23 | COc1nc(N)nc2c1ncn2[C@@H]1O[C@H](CO)[C@@H](O)[C@@H]1O | inactive
24 | CCOC(=O)[C@H](CCc1ccccc1)N[C@H]1CS[C@H](c2cccs2)CN(CC(=O)O)C1=O | inactive
25 | COc1cc([C@@H]2c3cc4c(cc3[C@H](O)[C@H]3COC(=O)[C@H]23)OCO4)cc(OC)c1OC | 14.7 nM (active)
26 | COC(=O)Nc1nc2ccc(S(=O)c3ccccc3)cc2[nH]1 (stereo unspecified) | 928 nM (active)
27 | COc1cc(NCc2ccc3nc(N)nc(N)c3c2C)cc(OC)c1OC | inactive
28 | O=S(=O)(O)CCS | inactive
29 | Cn1nnc2c(C(N)=O)ncn2c1=O | inactive
30 | C[C@@H](CN1CC(=O)NC(=O)C1)N1CC(=O)NC(=O)C1 | inactive
31 | O=C(NCC1CN(c2ccc(N3CCOCC3=O)cc2)C(=O)O1)c1ccc(Cl)s1 (stereo unspecified) | inactive
32 | CC(C(=O)O)c1ccc2c(c1)CC(=O)c1ccccc1S2 (stereo unspecified) | inactive
33 | CN(C)c1ccc(C(=C2C=CC(=[N+](C)C)C=C2)c2ccc(N(C)C)cc2)cc1 | 737 nM (active)
34 | CCCCOc1ccc(CC(=O)NO)cc1 | inactive
35 | COc1ccc(-c2ccc3cc(C(=O)O)ccc3c2)cc1C12CC3CC(CC(C3)C1)C2 | inactive
36 | CC(C)(C#N)c1cc(Cn2cncn2)cc(C(C)(C)C#N)c1 | inactive
